POLK inh: DNA polymerase kappa (human) inhibition; Potency, µM (doses to about 107 µM), without a hit: top-dose activity, negative = inhibition, most hits filed as inhibitors; purified Pol kappa, fluorescent DNA synthesis assay, 10 min; AID 588579; hit rate 0.53% among 400,000; Q9UBT6; further: potency means the concentration at half of the fitted maximal effect; on the % scale 0 is the no-effect control and ±100 the full control effect
Target sequence (Q9UBT6 whole entry, looked up): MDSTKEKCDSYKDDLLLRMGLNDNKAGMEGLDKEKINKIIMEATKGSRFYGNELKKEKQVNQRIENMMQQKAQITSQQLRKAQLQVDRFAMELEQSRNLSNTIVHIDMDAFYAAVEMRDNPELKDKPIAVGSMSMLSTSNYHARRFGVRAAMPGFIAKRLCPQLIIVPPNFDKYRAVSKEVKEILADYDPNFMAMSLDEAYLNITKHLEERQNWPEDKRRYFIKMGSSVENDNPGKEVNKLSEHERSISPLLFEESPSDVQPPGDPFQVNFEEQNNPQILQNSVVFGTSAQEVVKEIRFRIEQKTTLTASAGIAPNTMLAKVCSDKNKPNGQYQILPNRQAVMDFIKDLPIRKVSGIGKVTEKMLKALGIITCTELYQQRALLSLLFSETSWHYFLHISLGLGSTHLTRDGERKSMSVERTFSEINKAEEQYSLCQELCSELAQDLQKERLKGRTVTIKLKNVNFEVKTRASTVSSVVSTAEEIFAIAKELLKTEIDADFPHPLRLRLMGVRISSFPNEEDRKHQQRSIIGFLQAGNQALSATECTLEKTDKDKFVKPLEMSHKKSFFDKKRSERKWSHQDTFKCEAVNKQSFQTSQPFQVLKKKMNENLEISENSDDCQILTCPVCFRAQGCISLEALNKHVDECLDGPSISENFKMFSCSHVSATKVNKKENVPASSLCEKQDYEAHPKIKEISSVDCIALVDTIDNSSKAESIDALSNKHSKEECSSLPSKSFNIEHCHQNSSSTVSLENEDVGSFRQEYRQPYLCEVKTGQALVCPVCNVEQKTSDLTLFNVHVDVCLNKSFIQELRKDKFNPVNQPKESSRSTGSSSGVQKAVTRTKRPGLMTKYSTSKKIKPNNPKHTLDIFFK
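50 nM final substrate added after 15 min RT preincubation of 10 nM Pol kappa with compound; fluorescence read at 0 and 10 min.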
POLI inh: inhibitors of human DNA polymerase iota; hit rate 1% among 390,000; AID 588590; Potency, µM (titrated, usually from 115 µM), for inactives: top-dose activity, negative = inhibition, most hits filed as inhibitors; Q9UNA4; Pol iota fluorescent replication assay, 10 min; further: potency means the concentration at half of the fitted maximal effect
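Pol iota at 10 nM preincubated 15 min with compounds at room temperature; reaction started with fluorescent substrate, 50 nM final. Fluorescence read kinetically at 0 and 10 min; buffer-only wells as negative control.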
POLH inh: inhibitors of human DNA polymerase eta | Potency, µM (series often up to 114 µM), without a hit: at the top dose activity change, negative = inhibition, hits mostly inhibitors | recombinant Pol eta, fluorescent DNA replication assay | Q9Y253 | hit rate 1.2% among 390,000 | AID 588591; further: potency means the concentration at half of the fitted maximal effect; on the % scale 0 is the no-effect control and ±100 the full control effect
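Fluorescent replication assay: 50 nM final substrate added after a 15 min room-temperature compound preincubation with 10 nM enzyme. Signal taken at 0 min and again at 10 min.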
WRN helicase inh: WRN helicase (human) inhibition; AID 651768; WRN helicase unwinding, fluorescent forked duplex, kinetic; Potency, µM (doses to about 114 µM), without a hit: at the highest dose activity change, negative = inhibition, usual class: inhibitors; hit rate 0.46% among 360,000; further: potency means the concentration at half of the fitted maximal effect; on the % scale 0 is the no-effect control and ±100 the full control effect; nearly all actives have a fitted effect of over 55% in size
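Primary qHTS, 1536-well format. 20 nM WRN + compound, 15 min RT; start with 100 nM forked fluorophore/quencher duplex, 2 mM ATP (final); kinetic read ex 525/em 598 nm.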
POLB inh: DNA polymerase beta (human) inhibition. P06746. Pol beta primer extension/strand displacement, fluorescence kinetic. Potency, µM (highest dose often 114 µM), without a hit: at the highest dose activity change, negative = inhibition, usual class: inhibitors. hit rate 1.3% among 340,000. AID 485314; further: potency means the concentration at half of the fitted maximal effect; on the % scale 0 is the no-effect control and ±100 the full control effect
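10 nM enzyme + cpd, 15 min RT; start with substrate 50 nM final; read 0 min and after 10 min RT. Corrected, normalized data; 4-parameter Hill curve fit.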
PI5P4K alpha inh: inhibitors of human PI5P4K alpha | max response, % | hit rate 1.2% among 330,000 | PI5P4Kalpha enzyme, ADP-Glo luminescence, 60 min; stronger effect = lower value | P48426; active means max response of -50% or lower; inconclusive means between -30% and -50%; inactive means -30% or higher; further: value at the top dose of about 77 µM; on the % scale 0 is the no-effect control and ±100 the full control effect
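Compounds were pin-transferred onto PI5P4Kalpha and substrate in HEPES pH 7.4 buffer with EGTA, CHAPS and 5% DMSO. ATP (5 microM final) started the reaction, which ran 60 minutes at room temperature before ADP-Glo detection.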
ADP-Glo interf: interferes with ADP-Glo detection without enzyme present; shares compounds with PI5P4K alpha inh; ADP-Glo detection counter-screen, luciferase luminescence, no enzyme; Potency, µM (series often up to 76.9 µM), inactives show at the highest dose activity change, negative = inhibition, most hits filed as inhibitors; 1,100 tested, under 10 active; AID 743285
* marks the source's active call; other numbers are inactive results; ? = inconclusive; / = not tested or not shown; [ ] = remark or other dose. In the library only some 2.8% were active in any assay of this set; here they are far more common. Unless noted, the call rests on the fitted dose curve; in most records, active means well fitted curve in the direction sought with a large enough effect; inconclusive means small, poorly fitted or top-dose-only effect, or another doubt; inactive means no such curve, though single readings can be large; an effect the other way counts as inactive or inconclusive.

SMILES	POLK inh	POLI inh	POLH inh	WRN helicase inh	POLB inh	PI5P4K alpha inh	ADP-Glo interf
CC(=O)c1ccc(C(=O)Nc2nnc(-c3ccc(Cl)cc3)o2)cc1	-31%	?	-9%	-9%	-13%	?	/
CN(c1ccc(-c2csc(NC(=O)CCCc3nc4ccccc4c(=O)[nH]3)n2)cc1)S(C)(=O)=O	/	/	-9%	3%	/	-56*	-9%
O=C(NCCc1ccccc1)C1(c2cccs2)CCOCC1	-6%[60.1 µM]	-2%	-1%	/	2%	/	/
O=c1cc(-c2ccccc2)n2c(SCc3ccc(F)cc3)nnc2[nH]1	0%[60.1 µM]	-25%	-11%	/	-16%	/	/
Cc1ccc(N2C(=O)C(CC(=O)Nc3ccc(F)cc3)N(Cc3ccc4c(c3)OCO4)C2=O)cc1 (stereo not given)	-13%	14%	-15%	/	7%	/	/
NS(=O)(=O)c1ccc2c(c1)C1C=CCC1C(C1CC=CCC1)N2 (stereo not given)	-5%	?	?	?	4%	-80*	-13%
CC(C(=O)Nc1cc([N+](=O)[O-])ccc1Cl)N1CCN(c2ccc(O)cc2)CC1 (stereo not given)	?	?	?	-4%[11.6 µM]	?	-66*	3%
CCN(CC(=O)Nc1c(F)cccc1F)C(=O)c1ccc(C(=O)c2ccccc2)cc1	-16%	10%	1%	11%	/	3	/
COc1cc2c(cc1OC)C(=O)C(c1ccc3c(c1)OCO3)CC2 (stereo not given)	/	/	-5%	5%	/	0	/
CC(=O)c1coc2c1cc(O)c1ccccc12	-3%	6%	-10%	-1%	0%	/	/
CCOc1ccc(-c2c(C)nn3c(C)c(C(=O)NC(C)c4ccccc4)cnc23)cc1OCC (stereo not given)	0%	-7%	/	/	-3%	/	/
CCCOc1ccc(/C=C2/C(=O)ON=C2C)cc1OCC	-2%	50%	-18%	-7%	2%	0	/
Cc1nc(N2C(=O)c3oc4ccccc4c(=O)c3C2c2cccc(OCCC(C)C)c2)sc1C (stereo not given)	2%	12%	1%	/	24%	/	/
CNC(=O)c1nc(C)n(-c2ccc(Cl)cc2Cl)n1	0%	61%	-3%	79µM*	-17%	-93*	-7%
Cc1nccc2oc(=O)c(NC(=O)c3ccc(Cl)cc3)cc12	2%	17%	-17%	-3%	?	0	/
CC(=O)c1cc(-c2ccccc2)n(CC(=O)NCCc2ccc(C)cc2)c1C	-14%[60.1 µM]	3%	-7%	/	-16%	/	/
Cc1cc(C(=O)OCC(=O)Nc2cc(S(=O)(=O)N3CCOCC3)ccc2Cl)c(C)o1	-19%	?	3%	-11%[57.1 µM]	?	5	1%
O=C(CSc1ccc(-c2ccco2)nn1)Nc1ccc(F)cc1F	-25%	?	-17%	-31%	-1%	-30	/
COc1cc(/C=C2/C(=O)NN(c3cccc(Cl)c3)C2=O)cc(OC)c1O	-7%	?	-13%	-19%	?	?	/
CCOc1ccc(C(=O)c2cc3ccc(O)cc3oc2=O)cc1	-6%	15%	-16%	-2%	96%	-67*	0%
O=C(COc1cccc(F)c1)Nc1nc(-c2cccnc2)cs1	-20%	29%	3%	-7%	/	-6	/
COc1ccc(-c2csc(NC(=O)CSc3nc(C)cs3)n2)cc1	-9%	1%	?	-7%	/	29	/
Cc1cccc(-n2c(=S)[nH]c3sc4c(c3c2=O)CCc2ccccc2-4)c1	-25%	64%	-8%	?	5%	-77*	0%
COc1cccc(-c2cc(C(F)(F)F)n3nc(C)c(-c4ccccc4)c3n2)c1	4%	5%	-11%	/	17%	/	/
CCOC(=O)c1c(C)[nH]c(C)c1S(=O)(=O)NCC(=O)N(C)c1ccc(C)c(C)c1	0%	2%	-19%	/	71%	/	/
SMILES	POLK inh	POLI inh	POLH inh	WRN helicase inh	POLB inh	PI5P4K alpha inh	ADP-Glo interf
CCc1ccccc1N1CSC2=C(C#N)C(c3ccccc3F)CC(=O)N2C1 (stereo not given)	-6%	-8%	-8%	-1%	-27%	-60*	-8%
Cc1ccc(NCC(=O)c2ccccc2)cc1Cl	8%	11%	-7%	-2%	0%	/	/
Cc1cc(NC(=O)CN2CCN(C)CC2)no1	-2%	16%	-8%	5%	7%	-51*	3%
CC(C)(C)c1ccc(NC(=O)C2=CC=CN3CCS(=O)(=O)N=C23)cc1	6%	7%	-2%	-10%	/	4	3%
O=C(Nc1cc(S(=O)(=O)N2CCOCC2)ccc1N1CCCC1)c1ccc2c(c1)S(=O)(=O)c1ccccc1C2=O	-1%	49%	-17%	-27%	34%	-77*	-11%
Cc1cccc(NC(=S)N2CCN(C(=O)c3ccco3)CC2)c1C	1%	11%	-7%	-4%	0%	0	/
CC(=O)c1ccc(OCc2c(-c3ccccc3)nnn2CC(=O)NS(=O)(=O)c2ccccc2C)cc1	/	/	/	-6%	/	-51*	-4%
CCOc1ccc(OCc2ccc(C(=O)N3CCOCC3)cc2)cc1	-5%	-2%	-16%	1%	1%	-54*	-5%
COc1ccc(OC)c(CNC(=O)C2CCN(c3ncnc4c3nc3n4CCCCC3)CC2)c1	-9%	-7%	9%	/	-2%	/	/
NC(=S)c1cc2ccc(O)cc2oc1=O	-30%	?	1%	?	18%	-72*	-7%
N=c1oc2ccc3ccccc3c2cc1C(N)=S	?	53%	-17%	0%	-19%	-60*	-1%
O=C(Nc1cc(S(=O)(=O)N2CCOCC2)ccc1N1CCCC1)c1ccc(Cl)cc1	-14%	16%	-6%	-30%	/	-51*	0%
CC1Cc2ccccc2N1C(=O)COC(=O)CCc1nc2ccccc2c(=O)[nH]1 (stereo not given)	-7%	9%	-8%	-12%	?	-51*	-3%
CC(=O)Oc1ccc(C(=O)Nc2cccc(C(=O)c3ccc(C)c(C)c3)c2)cc1	-16%	15%	-28%	-12%	10%	-57*	-7%
O=C(N/N=C/c1coc2ccccc2c1=O)c1ccncc1	2%	36%	-3%	-2%	23%	-16	/
Cc1ccc(C)c(CN2C(=O)c3ccccc3S(=O)(=O)c3ccc(C(=O)NCc4ccccc4)cc32)c1	4%	2%	/	/	7%	/	/
O=c1[nH]c(N2CCOCC2)cc2ccccc12	-32%	?	-9%	14%	/	-3	-5%
CC(=O)c1ccc(NC(=O)CSc2nccn2C2CCCC2)cc1	-5%[60.1 µM]	36%	-11%	/	0%	/	/
Cc1cccc(C)c1NC(=O)C(=O)NCC(c1cccnc1)N1CCc2ccccc21 (stereo not given)	-17%	7%	-10%	/	5%	/	/
COC(=O)/C(C#N)=C/c1ccc(-c2ccc(S(N)(=O)=O)cc2)o1	-16%	37%	-5%	-20%	-19%	?	/

Screening results: PubChem BioAssay, National Center for Advancing Translational Sciences (NCATS)
